In experiment [1] the target is human Androgen Receptor (AR), AR (gene 367) (UniProt P10275). Kind of experiment: NVS_NR_hAR: NovaScreen (NVS) Nuclear Receptor Binding Assay for human Androgen Receptor (AR) (AID 2283332). Put shortly: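 Actives from a duplicate 25 uM single-point screen went on to concentration series. Read-out after 20 h was scintillation counting of displaced radioligand in LnCAP extract, with DMSO as baseline.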

For experiment [2], the target named is rat Glutamate, MK-801 Agonist Site (GluNMDA_MK801), Grin1 (gene 24408) (UniProt P35439). Kind of experiment: NVS_LGIC_rGluNMDA_MK801_Agonist: NovaScreen (NVS) Ligand-Gated Ion Channel Assay for rat Glutamate, MK-801 Agonist Site (GluNMDA_MK801) (AID 2283340). On the procedure:
NVS_LGIC_rGluNMDA_MK801_Agonist is a biochemical, single-readout assay that uses extracted gene-proteins from Rat forebrain membranes in a tissue-based cell-free assay. Measurements were taken 1.5 hours after chemical dosing in a 48-well plate.NVS_LGIC_rGluNMDA_MK801_Agonist is one of one assay component(s) measured or calculated from the NVS_LGIC_rGluNMDA_MK801_Agonist assay. It is designed to make measurements of radioligand binding, a form of binding reporter, as detected with scintillation counting signals by Filter-based radiodetection technology.Data from the assay component NVS_LGIC_rGluNMDA_MK801_Agonist was analyzed into 1 assay endpoint. This assay endpoint, NVS_LGIC_rGluNMDA_MK801_Agonist, was analyzed in the positive analysis fitting direction relative to DMSO as the negative control and baseline of activity. Using a type of binding reporter, gain-of-signal activity can be used to understand changes in the binding as they relate to the gene Grin1. Furthermore, this assay endpoint can be referred to as a primary readout, because the performed assay has only produced 1 assay endpoint. To generalize the intended target to other relatable targets, this assay endpoint is annotated to the ion channel intended target family, where the subfamily is ligand-gated ion channel. […]

Inconclusive results are not listed. Calls of active or inactive are those of the source. How the source made its calls: active means hit-call score of the fitted dose curve at least 0.9, where 1 is the maximum; inconclusive means response in the unintended direction; inactive means score below 0.9.

The results in this text go back to PubChem BioAssay (EPA / NIEHS).

Chain of human Androgen Receptor (AR), AR (gene 367) (P10275 whole entry, looked up): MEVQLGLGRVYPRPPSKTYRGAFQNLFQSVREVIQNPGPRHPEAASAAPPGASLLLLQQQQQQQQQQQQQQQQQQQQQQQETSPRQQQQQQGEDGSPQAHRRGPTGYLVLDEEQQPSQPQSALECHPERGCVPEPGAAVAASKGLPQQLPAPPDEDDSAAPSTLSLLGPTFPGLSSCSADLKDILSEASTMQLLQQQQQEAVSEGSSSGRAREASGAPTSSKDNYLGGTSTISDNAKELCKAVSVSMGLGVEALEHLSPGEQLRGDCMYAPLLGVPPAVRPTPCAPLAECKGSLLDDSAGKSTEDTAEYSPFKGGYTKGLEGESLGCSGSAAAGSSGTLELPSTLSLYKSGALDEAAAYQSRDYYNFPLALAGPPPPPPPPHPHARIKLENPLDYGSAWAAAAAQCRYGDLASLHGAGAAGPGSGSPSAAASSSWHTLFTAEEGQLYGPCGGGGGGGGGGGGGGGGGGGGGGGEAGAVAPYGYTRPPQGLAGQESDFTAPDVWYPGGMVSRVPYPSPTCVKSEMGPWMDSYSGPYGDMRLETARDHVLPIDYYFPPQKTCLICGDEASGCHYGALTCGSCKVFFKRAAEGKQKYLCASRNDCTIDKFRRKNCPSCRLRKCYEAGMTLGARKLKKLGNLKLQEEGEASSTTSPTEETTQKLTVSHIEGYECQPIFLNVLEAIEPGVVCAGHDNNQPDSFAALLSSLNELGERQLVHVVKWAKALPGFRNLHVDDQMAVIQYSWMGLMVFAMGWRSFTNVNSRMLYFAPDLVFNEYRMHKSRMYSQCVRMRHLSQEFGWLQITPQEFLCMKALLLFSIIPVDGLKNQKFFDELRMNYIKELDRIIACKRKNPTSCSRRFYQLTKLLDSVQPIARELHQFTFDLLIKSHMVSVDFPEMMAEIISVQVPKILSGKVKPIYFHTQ

As usually defined, the AC50 is the concentration giving half of the maximal activity seen. For `Cc1cc(SC2=C(O)C[C@@](CCc3ccc(N)cc3)(C(C)C)OC2=O)c(C(C)(C)C)cc1CO`, in experiment [1], the AC50 is 9.33 µM (active). Consider `CN(C)CCCN1c2ccccc2Sc2ccc(Cl)cc21`, for which the AC50 in experiment [2] is 25 µM (active). In the case of `NC1CCCCC1`, in experiment [2], the result was inactive.
